Screens as filed in PubChem.
Most compounds without a hit are left out; they make up all but 10% or so of the library.
GLS inh = blocks human kidney-isoform glutaminase activity. O94925. Potency, µM (titrated, usually from 45.5 µM), for inactives: top-dose activity change, negative = inhibition, usual class: inhibitors. 0.21% of 410,000 active. AID 624170. GLS enzymatic activity, qHTS titration; note: % is set by controls: 0 for no effect and ±100 for the full control effect
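hKGA in 45 mM KH2PO4 (pH 8.2), 0.02% Tween-20 with compound, then 1mM L-Glutamine (stock as added) plus glutamate oxidase/HRP/Amplex red coupling mix. Fluorescence read initially and after 30 min at RT; signal change reflects glutamate formation.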
JMJD2A Tudor inh = blocks the human JMJD2A Tudor domain. Potency, µM (top dose mostly 114 µM), for the others: top-dose activity change, negative = inhibition, most hits filed as inhibitors. AID 504339. AlphaScreen JMJD2A-Tudor / H3K4me3 peptide binding. O75164. 4.4% of 390,000 active; note: % is set by controls: 0 for no effect and ±100 for the full control effect; nearly all actives have a fitted effect of over 50% in size
Target sequence (O75164 whole entry, looked up, the tested form may be a part): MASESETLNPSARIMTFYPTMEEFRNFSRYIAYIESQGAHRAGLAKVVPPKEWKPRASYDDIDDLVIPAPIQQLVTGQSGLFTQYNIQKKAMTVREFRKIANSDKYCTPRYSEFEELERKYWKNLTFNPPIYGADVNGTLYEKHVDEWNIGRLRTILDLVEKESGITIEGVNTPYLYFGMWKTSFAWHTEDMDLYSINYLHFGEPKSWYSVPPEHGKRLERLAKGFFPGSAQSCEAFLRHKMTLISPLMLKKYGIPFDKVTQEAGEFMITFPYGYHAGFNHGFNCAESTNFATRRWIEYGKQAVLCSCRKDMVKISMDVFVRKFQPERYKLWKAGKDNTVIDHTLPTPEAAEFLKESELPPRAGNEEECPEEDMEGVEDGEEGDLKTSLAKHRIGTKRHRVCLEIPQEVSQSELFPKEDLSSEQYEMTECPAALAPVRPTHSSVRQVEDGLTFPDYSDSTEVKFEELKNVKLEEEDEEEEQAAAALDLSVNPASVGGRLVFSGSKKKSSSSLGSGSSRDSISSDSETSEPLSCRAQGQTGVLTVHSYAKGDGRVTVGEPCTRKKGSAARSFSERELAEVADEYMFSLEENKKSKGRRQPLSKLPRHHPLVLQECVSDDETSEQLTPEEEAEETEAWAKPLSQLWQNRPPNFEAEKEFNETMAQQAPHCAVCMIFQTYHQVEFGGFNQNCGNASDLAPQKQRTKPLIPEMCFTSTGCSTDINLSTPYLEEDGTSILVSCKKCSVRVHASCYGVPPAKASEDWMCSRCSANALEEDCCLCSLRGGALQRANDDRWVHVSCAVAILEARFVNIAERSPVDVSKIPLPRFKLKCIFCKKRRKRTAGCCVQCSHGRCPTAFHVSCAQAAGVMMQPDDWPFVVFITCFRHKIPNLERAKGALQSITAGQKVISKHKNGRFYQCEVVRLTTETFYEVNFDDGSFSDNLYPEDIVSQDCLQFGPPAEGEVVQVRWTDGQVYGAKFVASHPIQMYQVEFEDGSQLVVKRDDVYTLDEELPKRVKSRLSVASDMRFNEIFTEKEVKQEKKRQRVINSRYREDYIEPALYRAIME
BAZ2B block = BAZ2B (human) inhibition | Q9UIF8 | AlphaScreen BAZ2B-H3K14Ac peptide displacement | Potency, µM (top dose mostly 114 µM), for the others: at the highest dose activity change, negative = inhibition, hits mostly inhibitors | 4.4% of 360,000 active | AID 504333; note: % is set by controls: 0 for no effect and ±100 for the full control effect; nearly all actives have a fitted effect of over 60% in size
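Multi-concentration screen (max 110 uM) measuring displacement of acetylated histone H3 peptide from BAZ2B by AlphaScreen, using 50 nM protein, 50 nM peptide and 10 ug/mL streptavidin donor plus Ni-chelate acceptor beads.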
HP1b binding inh = blocks HP1-beta chromodomain binding to methylated histone tails | P83916 | AlphaScreen HP1-beta / biotin-H3K9me3 peptide binding | Potency, µM (doses to about 114 µM), inactives show top-dose activity change, negative = inhibition, actives largely listed as inhibitors | 0.56% of 390,000 active | AID 540317; note: nearly all actives have a fitted effect of over 70% in size
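HP1-beta protein (50 nM final) preincubated 30 min at room temperature with biotinylated H3(1-18)K9me3 peptide (50 nM) in PBS pH 7.4, 0.01% Tween-20, then compound added for 30 min. AlphaScreen streptavidin donor/nickel chelate acceptor beads (10 ug/mL final), 30 min dark, luminescence read.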
G9a inh = G9a (human) methyltransferase inhibition; Potency, µM (top dose mostly 102 µM), without a hit: top-dose activity, negative = inhibition, hits mostly inhibitors; Q96KQ7; 8.8% of 350,000 active; G9a H3K9 monomethylation, AlphaScreen, 2 h; note: % is set by controls: 0 for no effect and ±100 for the full control effect; nearly all actives have a fitted effect of over 75% in size
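G9a (20 nM) preincubated 15 min RT with compounds, then 500 nM biotinylated H3K9 peptide and 20 uM SAM added; 2 h RT reaction. Monomethyl-H3K9 product detected by AlphaScreen with anti-H3K9me1 antibody, streptavidin donor and anti-rabbit IgG acceptor beads.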
* = called active by the depositor; [ ] = another dose, or the depositor's remark. Calls come from the whole dose curve; as a rule, active = well fitted curve in the direction sought with a large enough effect; inconclusive = small, poorly fitted or top-dose-only effect, or another doubt; inactive = no such curve, though single readings can be large; an effect the other way counts as inactive or inconclusive. Potency is the fitted concentration of half-maximal effect.

How did COc1ccccc1Nc1nc(N)nc(CSC(=S)N2CCN(c3ccccc3)CC2)n1 do in these assays?
GLS inh: -3%; JMJD2A Tudor inh: -31%; BAZ2B block: -33%; HP1b binding inh: 14%; G9a inh: -40%

Results for O=C1CCCN1CN1CCCCC1 ?
GLS inh: 9%; JMJD2A Tudor inh: inconclusive; BAZ2B block: 79µM*; HP1b binding inh: inconclusive; G9a inh: -131%[59 µM]

What do the screens show for `Cc1cccc(NC(=O)c2ccc(-c3ccccc3)s2)c1`?
GLS inh: -15%; JMJD2A Tudor inh: -9%; BAZ2B block: 0%; HP1b binding inh: 26%; G9a inh: 4%[59 µM]

Results for NC(=O)c1cccc(-c2cnc(N)c(C(=O)c3cccnc3)n2)c1 ?
GLS inh: -1%; JMJD2A Tudor inh: -35%; HP1b binding inh: 28%

Results for COc1ccc(C2C3=C(CC(C)(C)CC3=O)Nc3cc4c(cc32)OCO4)cc1 (centres undefined) ?
GLS inh: inconclusive; JMJD2A Tudor inh: -21%; BAZ2B block: -25%; HP1b binding inh: 12%; G9a inh: 4%[59 µM]

Results for COc1cc(-c2[nH]ncc2CN(C)Cc2nonc2C)cc(OC)c1OC ?
GLS inh: -2%; JMJD2A Tudor inh: -12%; BAZ2B block: -11%; HP1b binding inh: 42%

Results for CC(C)c1nnc(NC(=O)CCS(=O)(=O)c2nc(-c3cccs3)cc(C(F)(F)F)n2)s1 ?
GLS inh: 9%; JMJD2A Tudor inh: -23%; BAZ2B block: 89µM*; HP1b binding inh: 30%; G9a inh: 1.8µM*

How did O=C(COC(=O)Cc1ccc(Cl)cc1)Nc1ccc2[nH]c(=O)[nH]c2c1 do in these assays?
GLS inh: 2%; JMJD2A Tudor inh: -9%; BAZ2B block: inconclusive; HP1b binding inh: 15%; G9a inh: 50µM*

Results for O=C(Nc1nc2n(n1)C(c1ccccc1)C=C(c1ccccc1)N2)c1ccco1 (centres undefined) ?
GLS inh: 9%; JMJD2A Tudor inh: -29%; BAZ2B block: 25µM*; HP1b binding inh: 15%; G9a inh: 22µM*

How did O=C(COC(=O)c1ncc(Cl)c(Cl)c1Cl)NC(=O)NCc1ccccc1 do in these assays?
GLS inh: -11%; JMJD2A Tudor inh: -7%; BAZ2B block: -3%; HP1b binding inh: 48%; G9a inh: inconclusive

How did O=C1c2ccccc2N2C(=O)c3ccccc3[C@H]2N1c1ccccc1 do in these assays?
GLS inh: -24%; JMJD2A Tudor inh: -9%; BAZ2B block: 9%; HP1b binding inh: 25%; G9a inh: 4%

How did CCOc1ccc(-c2nnc(N3CCOCC3)c3ccccc23)cc1 do in these assays?
GLS inh: 0%; JMJD2A Tudor inh: 2%; BAZ2B block: 0%; HP1b binding inh: 26%; G9a inh: 10%

Results for CCn1nc([N+](=O)[O-])c(C(C#N)c2nc3ccccc3n2C)c(Cl)c1=O (centres undefined) ?
GLS inh: 9%; JMJD2A Tudor inh: inconclusive; BAZ2B block: 40µM*; HP1b binding inh: inconclusive; G9a inh: inconclusive

What do the screens show for `COc1ccc(/C=N/N=C2/NC(=O)C(CC(=O)O)S2)cc1OCc1ccc(Cl)cc1` (centres undefined)?
GLS inh: 4%; JMJD2A Tudor inh: inconclusive; BAZ2B block: inconclusive; HP1b binding inh: 15%; G9a inh: -7%

How did COC(=O)C1=COC(C)C2CN3CCc4c([nH]c5ccccc45)C3CC12 (centres undefined) do in these assays?
GLS inh: -1%; JMJD2A Tudor inh: inconclusive; BAZ2B block: inconclusive; HP1b binding inh: -1%; G9a inh: 45µM*

How did COc1ccc(Br)cc1/C=N/n1c(-c2ccccc2)n[nH]c1=S do in these assays?
GLS inh: -4%; JMJD2A Tudor inh: inconclusive; BAZ2B block: -35%; HP1b binding inh: 30%; G9a inh: 3.5µM*

Results for C=CCNC(=O)NC(=S)c1ccccc1 ?
GLS inh: 6%; JMJD2A Tudor inh: -13%; BAZ2B block: 5%; HP1b binding inh: 16%; G9a inh: -6%[59 µM]

Results for FC(F)C(F)(F)C(F)(F)C(F)(F)c1cc(-c2ccccc2)n[nH]1 ?
GLS inh: -10%; JMJD2A Tudor inh: 10%; BAZ2B block: 4%; HP1b binding inh: 60%; G9a inh: -4%[12.7 µM]
